From PubChem BioAssay
The entries come from a sample that favours hits as a whole.
Tgondii IFNg: blocks Toxoplasma gondii growth in the presence of IFN-gamma; Toxoplasma gondii growth in IFN-gamma-treated host cells; hits give low values; activity change, negative = inhibition, % (test concentration not listed); 69,000 tested, 3.8% active; AID 1259416; in the data active = activity change below about -70%, passing the limit was not always enough;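 also: host cells are HeLa cells infected with Toxoplasma gondii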
* marks the source's active call; other numbers are inactive results; i = inactive; ! = a repeat was not active.

SMILES	Tgondii IFNg
Cc1noc(C)c1S(=O)(=O)N(C)C[C@H]1Oc2c(NC(=O)c3ccc(-c4nccs4)cc3)cccc2C(=O)N([C@H](C)CO)C[C@@H]1C	-23
Cc1noc(C)c1C(=O)N1CCn2nc(C(=O)N3CCN(C)CC3)cc2C1	3
COc1cccc([C@@H]2CN(C(=O)CN(C)CCc3ccccc3)C[C@H]2c2csnn2)c1	-12
COc1ccc(C(=O)Oc2cc(N)n(S(=O)(=O)c3ccc(OC)cc3)n2)cc1	-4
CC(=O)N1CCc2c([nH]c3ccccc23)C12C(=O)N(C)c1ccccc12 (centres undefined)	492
COc1ccc(C)cc1NC(=O)Cn1c(=O)cc(-c2nc(C3CC3)no2)c2ccccc21	-87*
CCN(CC)c1ccc2ccc(C(=O)NCC(=O)N(C)C)cn12	60
CCOc1cc2c(cc1OCC)C(c1ccccc1)N(c1ccc(C(=O)O)cc1)C(=O)C2 (centres undefined)	-16
Cc1cc(Cc2cccc(F)c2)cc(C2CCN(C(=O)c3n[nH]c4c3CCCCC4)CC2)n1	-111*
Cn1cccc1C(=O)NC1CCc2[nH]c(=O)ccc2C1 (centres undefined)	2
OCCOCCN1CCN(C(c2ccccc2)c2ccc(Cl)cc2)CC1 (centres undefined)	-97*!
O=C(C[C@H]1C=C[C@H](NC(=O)c2ccc3c(c2)OCO3)[C@H](CO)O1)NC1Cc2ccccc2C1	42
CCn1ccc(C(=O)N2CCC(O)(CN(C)C)C2)cc1=O (centres undefined)	10
CCS(=O)(=O)c1cccc(-c2cc(C(=O)NC3CCN(C)CC3)c(C)c3[nH]c4ncc(C)cc4c23)c1	-80*
c1ccc2c(-c3c[nH]c4ccccc34)c3ccccc3nc2c1	-86*
COc1ccc(Br)cc1-c1nc(Cn2ccn3nc(-c4ccc(C)c(C)c4)cc3c2=O)c(C)o1	45
CN1CCN(C(=O)CN2C(=O)CCc3cc(S(=O)(=O)N4CCCCC4)ccc32)CC1	9
Cc1cccc(NC(=O)Cn2c(=O)cc(C(=O)N3CCOCC3)c3ccccc32)c1	6
O=C(Cn1ncc2c(N3CCCCC3)ncnc21)NC1CCN(Cc2ccccc2)CC1	-7
CCc1cnc(C)nc1N1CCN(c2ncccn2)CC1	-4
CCS(=O)(=O)Nc1ccc2c(c1)C(=O)N(C)[C@@H]1CC[C@H](CC(=O)N[C@H]3CCN(Cc4ccccc4)C3)O[C@H]1CO2	-1
Cc1cc(SCc2ccc(C(=O)O)cc2)nc(SCc2ccc(Cl)cc2)n1	38
O=C(CN1CCC(c2ccncc2)CC1)N1CCOCC1	21
CCOC(=O)C1CCN(S(=O)(=O)Cc2ccccc2)C1=O (centres undefined)	-44
S=C(NCC1(c2ccccc2)CCOCC1)Nc1ccccc1	-7
SMILES	Tgondii IFNg
Cc1ccc(-c2nc(Cn3nnc(C(=O)NCc4ccncc4)c3C)c(C)o2)cc1	72
Cc1nn(-c2ccccc2)c(C)c1C(N)=O	175
CC(C)CN1CCCC(N2C(=O)NC3(CCN(CCc4ccccc4)CC3)C2=O)C1 (centres undefined)	-44
O=C(OCc1ccccc1)N1CCOCCN(C(=O)OCc2ccccc2)CCOCC1	-15
COc1cccc(Nc2nc(-c3ccncc3)nc3c2CN(C(=O)OC(C)(C)C)CC3)c1	-75*
CS(=O)(=O)N1CCCC2(COCCN(c3cnccn3)C2)C1 (centres undefined)	0
O=C(c1ccc2c3c(cccc13)CC2)C1CCCN(C(=O)c2cc3ccccc3oc2=O)C1 (centres undefined)	18
O=S(=O)(c1ccccc1F)N1CCC(c2nc3ccc(-c4ccncc4)cn3n2)CC1	-28
CCN1c2cc(C)ccc2-n2cccc2C12CCN(S(=O)(=O)c1ccc(Cl)s1)CC2	-61
O=C(NCCc1csc(-c2cccc(F)c2)n1)c1ccccc1F	-22
COc1ccc(C(C)NC(=O)c2ccc(Cc3c(C)noc3C)s2)cc1F (centres undefined)	32
CCn1ccc(C(=O)Nc2sc(C(=O)OC)c(C)c2C(=O)OC)n1	30
COc1ccc(-c2cc(-c3ccccc3)nc(N)c2C#N)cc1OC	19
CCOc1ccc(-c2nc(CN3CCN(C(=O)NC4CCCCC4)CC3)c(C)o2)cc1	4
O=C(CCc1ccccc1)Nc1ccc(Cl)cn1	-54
C[C@]12CCC3c4ccc(OC(=O)c5ccccc5)cc4CCC3C1CCC2=O (some centres undefined)	18
Cc1ccc(C(=O)NCCc2csc(-c3ccc(F)cc3)n2)cc1	-65
CNC(=O)C[C@@H]1C[C@@H]2CN(C(=O)N3CCCC3)C[C@H]2O1	-7
COCc1cc(CN2CCCN(c3ccccc3)CC2)ccc1OC	11
CN(C(=O)c1ncn2c1CN(CC1CC1)S(=O)(=O)c1ccccc1-2)c1ccccc1	-105*
Cc1ccc(-c2nnc(-c3nc(NCc4cccc(F)c4)c4ccccc4n3)o2)cc1	-30
Cc1ccc(Nc2nc(C(=O)Nc3cccc(Cl)c3)nc3ccccc23)cc1	5
CCCc1nc(CNC(=O)c2c(O)cccc2O)cs1	-8
O=C(NCC1Cn2nnc(-c3ccccc3)c2CO1)c1ccsc1 (centres undefined)	-9
C[C@H](CO)N1C[C@H](C)[C@@H](CN(C)Cc2ccc(F)cc2)Oc2cc(C#CC(C)(C)O)ccc2S1(=O)=O	-95*
SMILES	Tgondii IFNg
O=C(c1ccccc1-c1ncc[nH]1)N1CCCC(c2ccn[nH]2)C1 (centres undefined)	46
CSc1nc(C)nc(Sc2ccccc2)c1C#N	-15
O=C(CCC(=O)NC1CCCCCCC1)NCC(O)c1ccccc1 (centres undefined)	38
c1ccc(Nc2nc(-c3ccccc3)c(-c3ccccc3)s2)cc1	-105*
COC(=O)NC(C)CNc1nccc(-c2cn(C(C)C)nc2-c2cc(Cl)cc(NS(C)(=O)=O)c2F)n1 (centres undefined)	-71*
Cc1cn(-c2cc(NC(=O)c3ccc(C)c(Nc4nccc(-c5cccnc5)n4)c3)cc(C(F)(F)F)c2)cn1	-77*!
COc1ccc(-c2csc(C(N)=O)c2)cn1	-20
CCC(c1ccc(F)cc1)n1cc(C(=O)Nc2ccc3c(c2)N(C)C(=O)CO3)nn1 (centres undefined)	-50
CN(Cc1ccsc1)Cc1cc2n(n1)CCCNC2	-10
CCOc1ccc(C(=O)C2CCN(CC(=O)NCc3cccs3)CC2)cc1	-40
O=C(NC1(c2ccc3c(c2)OCO3)CCCC1)c1ccco1	13
COc1ccc(-c2nc(C)c(CCNS(=O)(=O)c3ccc(-c4ccccc4)cc3)s2)cc1OC	-118*
COc1ccc(NC(=O)CN2CCC3(CC2)N=C(c2ccc(C)cc2)C(=O)N3)c(OC)c1	48
Cc1nc(CN2CCC3(CC2)CC(OCCO)c2ccccc23)cs1 (centres undefined)	7
CN1CCCCC1CCN1c2ccccc2Sc2ccc(S(C)=O)cc21 (centres undefined)	15
COc1ccc(Oc2ccc(NC(=O)C3C4CC5OC(=O)C3C5C4)cc2)cc1 (centres undefined)	-7
